Test results reported in PubChem BioAssay.
Activity calls are given as the source filed them.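 How the source made its calls, unless noted: active means inhibition above 20% together with a positive visual image hit; inconclusive means visual image hit but inhibition not above 20%; inactive means no visual image hit.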

Experiments:
[1] = inhibitors of TNFa-induced NFkB p65 translocation, primary screen, imaging, HUVEC, MLSMR starter and 10KST1 sets (AID 438); conditions: HUVEC TNFa-induced p65 nuclear translocation; cell count: measured here: nuclei count (cytotoxicity indicator), at 2.08 µM; inhibition: at 2 µM, stronger effect = higher value, 0% TNFa-plus-vehicle, 100% no-TNFa wells;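 further: compound added about 3h40 before a 20 min TNFalpha stimulation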;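 on inhibition: signal is the nuclear over cytoplasmic p65 intensity ratio per well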
[2] = reduction of polyQ htt aggregates in cells – imaging, exon1htt(103Q)mCFP cells, high-content imaging, primary screen (AID 483;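 active means visual image review flags a hit and inhibition of aggregation exceeds 20%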;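 further: compound exposure lasted 3 days before fixation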;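 on nuclei count: percent of the per-plate median nuclei count of sample wells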); conditions: exon1htt(103Q)mCFP cell line, aggregate imaging, at 2 µM; inhibition of aggregation: stronger effect = higher value; nuclei count: measured here: cell count, toxicity
[3] = endothelial E-selectin expression blockers – imaging, HUVEC, immunofluorescence, MLSMR starter and 10KST1 sets, primary screen (AID 487;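 active means visually confirmed hit in the image check and inhibition above 20%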;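 on inhibition: signal is fraction of cell area covered by stained E-selectin grains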;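 on nuclei count: 100% = median nuclei count of all wells on the same plate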); conditions: HUVEC TNFalpha-induced E-selectin immunofluorescence imaging, at 2 µM; inhibition: stronger effect = higher value; nuclei count: measured here: cell number, toxicity
[4] = biological target: Voltage-gated potassium channel subunit beta-2 (Rattus norvegicus) (UniProt P62483); assay: inhibitors of rat Kvbeta2 reductase activity – biochemical, NADPH fluorescence, primary screen (AID 622;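 active means fluorescence slope higher than the sample average by over 3 SD, cut at about -0.22 in these data, passing the limit was not always enough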;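 further: slope of raw intensity against log time taken from 70 to 1610 s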); conditions: recombinant KvBeta, 4-cyanobenzaldehyde reduction, at 10 µM, stronger effect = higher value
Chain of Voltage-gated potassium channel subunit beta-2 (Rattus norvegicus) (P62483 whole entry, looked up): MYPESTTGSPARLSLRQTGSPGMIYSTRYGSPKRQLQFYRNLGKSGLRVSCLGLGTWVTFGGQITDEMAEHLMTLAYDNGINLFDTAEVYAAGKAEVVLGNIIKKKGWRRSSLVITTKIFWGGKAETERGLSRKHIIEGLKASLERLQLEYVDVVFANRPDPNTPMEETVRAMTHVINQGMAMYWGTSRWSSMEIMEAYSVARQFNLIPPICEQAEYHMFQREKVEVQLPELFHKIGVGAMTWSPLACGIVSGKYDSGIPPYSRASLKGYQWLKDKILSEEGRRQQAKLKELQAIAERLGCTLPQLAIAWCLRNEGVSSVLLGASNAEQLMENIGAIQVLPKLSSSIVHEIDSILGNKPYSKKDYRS

[5] = biological target: Voltage-gated potassium channel subunit beta-2 (Rattus norvegicus) (UniProt P62483); assay: enhancers of rat Kvbeta2 NADPH turnover – biochemical, NADPH fluorescence, primary screen (AID 623;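 active means NADPH fluorescence slope more negative than the mean of all samples by about 3 SD, 99.7% confidence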;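 further: fluorescence intensity change per second fitted from 20 to 320 s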); conditions: Recombinant KvBeta, NADPH fluorescence decrease slope, 10 min; at 10 µM; stronger effect = lower value
[6] = biological target: Alpha-2C adrenergic receptor (Homo sapiens) (UniProt P18825); assay: compounds altering alpha2C-coupled GIRK flux – cell-based, HEK293 alpha2C/GIRK1/2, thallium flux, primary screen (AID 624;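 active means fluorescence slope after compound addition differing from the mean of all screened samples at 99.7% confidence, in either direction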;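 further: slope of fluorescence ratio to pre-addition baseline per second over 15 to 24 s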); conditions: thallium flux BTC fluorescence, at 10 µM, actives lie on both sides
Chain of Alpha-2C adrenergic receptor (Homo sapiens) (P18825 whole entry, looked up): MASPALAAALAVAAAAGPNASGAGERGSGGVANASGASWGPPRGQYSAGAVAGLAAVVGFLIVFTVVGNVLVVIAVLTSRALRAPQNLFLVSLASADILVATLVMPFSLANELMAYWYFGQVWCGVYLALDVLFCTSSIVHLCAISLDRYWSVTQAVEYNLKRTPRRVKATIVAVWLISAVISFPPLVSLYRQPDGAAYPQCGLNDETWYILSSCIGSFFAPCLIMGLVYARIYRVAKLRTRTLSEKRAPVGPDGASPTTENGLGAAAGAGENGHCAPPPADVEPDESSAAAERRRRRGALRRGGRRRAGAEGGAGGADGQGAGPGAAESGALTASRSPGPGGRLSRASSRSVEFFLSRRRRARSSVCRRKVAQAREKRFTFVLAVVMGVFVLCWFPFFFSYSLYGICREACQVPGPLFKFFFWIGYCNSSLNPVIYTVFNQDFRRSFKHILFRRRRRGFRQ

[7] = blockers of RIG-like receptor reporter activation – cell-based, Sendai virus stimulus, luciferase, 10K MLSCN set, TLR/RLR signaling modifier project, primary screen (AID 602276;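 active means inhibition at or above 50% at 10 µM; inactive means inhibition below 50%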;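 further: firefly luciferase from ISG56 promoter only with Renilla not read in this screen; 0% = Sendai virus plus DMSO and 100% = medium plus DMSO without virus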); conditions: HEK293 RL24 IRF3 luciferase reporter, at 10 µM, stronger effect = higher value
[8] = TLR3 IRF3 reporter activation blockers – cell-based, poly I:C stimulus, luciferase, 10K MLSCN set, primary screen (AID 602277;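 active means inhibition of the reporter signal at or above 50%; inactive means inhibition below 50%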); conditions: HEK293-TLR3 RL24 IRF3 luciferase reporter, at 10 µM, stronger effect = higher value

| Compound | cell count [1] | inhibition [1] | inhibition of aggregation [2] | nuclei count [2] | inhibition [3] | nuclei count [3] | fluorescence slope [4] | NADPH fluorescence slope [5] | slope [6] | inhibition [7] | inhibition [8] |
| --- | --- | --- | --- | --- | --- | --- | --- | --- | --- | --- | --- |
| Cc1cc(C(=O)Nc2ccccc2C#N)n(-c2ccccc2)n1 | 763 | 7.7% (inactive) | 19.6% (inactive) | 88.3% | 27.3% (inactive) | 108% | -0.556 (inactive) | 2.9e-05 (inactive) | 0.00747 (inactive) | -2.18% (inactive) | 20.7% (inactive) |
| CCCn1cnc2c(cnn2-c2ccc(F)cc2)c1=O | 451 | 5.5% (inactive) | 11.2% (inactive) | 85.6% | -41.5% (inactive) | 124% | -0.536 (inactive) | 1.4e-05 (inactive) | 0.00574 (inactive) | -35.2% (inactive) | -147% (inactive) |
| Nc1nc(SCc2ccc(Cl)cc2Cl)n[nH]1 | 352 | -1.7% (inactive) | -21.4% (inactive) | 97.6% | -161% (inactive) | 124% | -0.387 (inactive) | -4.5e-05 (inactive) | 0.00474 (inactive) | -12% (inactive) | -30.1% (inactive) |
| COCCn1c(COc2ccc(Cl)cc2)nnc1SCC(N)=O | 424 | 3.4% (inactive) | 7.6% (inactive) | 93.8% | -31.9% (inactive) | 119% | -0.586 (inactive) | -6e-05 (inactive) | 0.00579 (inactive) | 18.2% (inactive) | 25.2% (inactive) |
| COc1cccc(-c2nc(CS(=O)(=O)CC(=O)N3CCN(c4ccccn4)CC3)c(C)o2)c1 | 752 | -4.4% (inactive) | 2.6% (inactive) | 115% | -72.1% (inactive) | 114% | -0.506 (inactive) | -1.1e-05 (inactive) | 0.00682 (inactive) | 6.91% (inactive) | -1.07% (inactive) |
| COC(=O)CCC(=O)Nc1ccc(S(=O)(=O)N2CCCCCC2)cc1 | 743 | 16.7% (inactive) | -20.5% (inactive) | 97.4% | 34.8% (inactive) | 116% | -0.496 (inactive) | -5.3e-05 (inactive) | 0.00616 (inactive) | 8.32% (inactive) | 24.1% (inactive) |
| Nc1nc(NCc2ccco2)nn1-c1ccccc1 | 335 | -14.2% (inactive) | -22.2% (inactive) | 112% | 5.3% (inactive) | 93.7% | -0.402 (inactive) | -8.1e-05 (inactive) | 0.00567 (inactive) | 7.08% (inactive) | -10.7% (inactive) |
| CC1(C)CC(=O)C(C#N)=C(NCCCO)C1 | 471 | 5% (inactive) | -2.8% (inactive) | 98.2% | 42.4% (inactive) | 109% | -0.536 (inactive) | -3.8e-05 (inactive) | 0.00419 (inactive) | 11.1% (inactive) | 9.83% (inactive) |
| Cc1ccc2c(c1)C(O)(CC(=O)c1ccc3c(c1)OCO3)C(=O)N2 (centres undefined) | 671 | 9.5% (inactive) | -46.3% (inactive) | 93.9% | 16.8% (inactive) | 93.3% | -0.511 (inactive) | -5e-05 (inactive) | 0.00523 (inactive) | 0.102% (inactive) | 23% (inactive) |
| NC(=O)C1CCN(C(=S)c2cccs2)CC1 | 759 | 3.9% (inactive) | 12.1% (inactive) | 105% | -69.5% (inactive) | 107% | -0.49 (inactive) | -1.4e-06 (inactive) | 0.00525 (inactive) | 19.1% (inactive) | 30.8% (inactive) |
| O=S(=O)(NCC(c1cccnc1)N1CCN(c2ccccc2)CC1)c1cc(F)ccc1F (centres undefined) | 524 | -6.2% (inactive) | 9% (inactive) | 51.3% | -75.8% (inactive) | 115% | -0.508 (inactive) | 5.2e-05 (inactive) | 0.00657 (inactive) | 21.7% (inactive) | 20.8% (inactive) |
| Fc1cccc(Nc2cc(-n3cccn3)ncn2)c1 | 553 | -8.3% (inactive) | -0.2% (inactive) | 89.5% | -65.9% (inactive) | 109% | -0.509 (inactive) | -7.2e-05 (inactive) | 0.00508 (inactive) | -32.7% (inactive) | -66.1% (inactive) |
| O=C(Nc1cccc(Cl)c1)N1CCN(Cc2ccccc2)CC1 | 652 | 1.3% (inactive) | -6.8% (inactive) | 99.5% | -40% (inactive) | 106% | -0.529 (inactive) | -3.3e-05 (inactive) | 0.00631 (inactive) | -35.1% (inactive) | -81.7% (inactive) |
| CCOC(=O)N1CCN(c2c(NCCN(C)Cc3ccccc3)c(=O)c2=O)CC1 | 578 | -2% (inactive) | 9.3% (inactive) | 105% | -62.3% (inactive) | 124% | -0.492 (inactive) | -1.8e-05 (inactive) | 0.00728 (inactive) | 1.64% (inactive) | 6.95% (inactive) |
